PubChem BioAssay (NCI)
The panel holds about 83,000 compounds, 20% with a hit somewhere; the sample as a whole holds those more often.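 Compound tested at a single concentration for 48 hours in 96-well plates; a percent growth value below 10 was scored as active.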 Activity calls are given as the source filed them.

Each compound was assayed on HCT-15 colon (assay: NCI-60 one-dose screen, 48 h (100 = growth as untreated, 0 = no growth, -100 = all killed)). Conditions: 10 µM.
Experimental: Growth inhibition of the HCT-15 human tumor cell line is measured as a screen for anti-cancer activity. Cells are grown in 96 well plates and exposed to the test compound for 48 hours. Compounds are tested at a single concentration, which is 10^-5 M for most compounds. The reported endpoint is percent growth (GI% or GIPRCNT), where numbers from 0 - 100% represent growth inhibition, and numbers from -100% - 0 represent cell death. For example, a value of 40 represents 60% growth inhibition. A value of 0 means no net growth occurred over the course of the experiment. A value of -40 indicates 40% of cells at the beginning of the experiment died by the end of the experiment. A value of -100 means all cells are dead at the end of the experiment.
NCI-60 Human Tumor Cell Lines Screen was performed using the standard one-dose NCI protocol, which is described in more detail at https://dtp.cancer.gov/discovery_development/nci-60/default.htm.
Compounds with GIPRCNT values below 10 were considered active. Activity score was based on GIPRCNT using the following formula: […]
Score is 0 for GIPRCNT values of 100 or above, 50 for GIPRCNT values of 0, and 100 for GIPRCNT values of -100.
For `COc1ccc2cc([C@H](C)C(=O)[Se]CCC#N)ccc2c1`, the growth was -31.7% (active). In the case of `Cc1c2oc3c(C)ccc(C(=O)N[C@@H]4C(=O)N[C@H](C(C)C)C(=O)N5CCC[C@H]5C(=O)N(C)CC(=O)N(C)[C@@H](C(C)C)C(=O)OC4C)c3nc-2c(C(=O)N[C@@H]2C(=O)N[C@H](C(C)C)C(=O)N3CC(=O)C[C@H]3C(=O)N(C)CC(=O)N(C)[C@@H](C(C)C)C(=O)OC2C)c(N)c1=O` (stereo not given in full), the growth is reported as 3.67% (active). With `CC1=C(COCCOC(=O)c2ccc(S(=O)(=O)F)cc2)C2=C(C)C3(CC3)[C@@](C)(O)C(=O)C2=C1` the growth was -29.6% (active). For `CC[C@]12C=CCN3CC[C@@]4(c5ccc(OC)cc5N(C)[C@H]4[C@@](O)(C(=O)OC)[C@@H]1OC(=O)CCC[P+](C1CCCCC1)(C1CCCCC1)C1CCCCC1)[C@@H]32`, the growth was 76.6% (inactive). `CCC[Se]C(=O)c1ccc(C(=O)[Se]CCC)s1` was tested, and the growth was -71% (active). With `O=C(/C=C/c1ccc(Cl)cc1)c1nc2ccccc2n1Cc1ccc(Br)cc1` the growth was 21.4% (inactive). For `CC1=C2C(=C[C@@](C)(COP(=O)(Oc3ccccc3)Oc3ccccc3)[C@@H]2O)C(=O)[C@@](C)(O)C12CC2`, the growth was -32.5% (active). For `COc1cc(OC)c(S(=O)(=O)N(CCCl)CCCl)cc1C(=O)/C=C/c1ccc(C)cc1`, the growth was 81.8% (inactive). For `CC[C@]12C=CCN3CC[C@@]4(c5ccc(OC)cc5N(C)[C@H]4[C@@](O)(C(=O)OC)[C@@H]1OC(=O)CCCC[P+](c1ccc(C)cc1)(c1ccc(C)cc1)c1ccc(C)cc1)[C@@H]32`, the growth was -90.1% (active). `CC1=C(C=O)C2=C(C)C3(CC3)[C@@](C)(O)C(=O)C2=C1` was tested, and the growth was -29.3% (active). In the case of `COC(=O)C[C@](O)(CCC(C)C)C(=O)O[C@@H]1C(OC)=C[C@]23CCCN2CCc2cc4c(cc2[C@H]13)OCO4`, the growth is reported as -32.9% (active). For `C#CC[Se]C(=O)c1ccc(C(=O)[Se]CC#C)s1`, the growth was 93.2% (inactive). In the case of `C[C@H]1[C@H](OC(=O)CCC(=O)Nc2cnccn2)O[C@@H]2OC3(C)CC[C@H]4[C@H](C)CC[C@@H]1[C@@]24OO3`, the growth is reported as 12% (inactive). In the case of `O=C(/C=C/c1ccc(F)cc1)c1nc2ccccc2n1Cc1ccc(Br)cc1`, the growth is reported as -73.9% (active). With `CC[C@]12C=CCN3CC[C@@]4(c5ccc(OC)cc5N(C)[C@H]4[C@@](O)(C(=O)OC)[C@@H]1OC(=O)CCCC[P+](c1ccc(OC)cc1)(c1ccc(OC)cc1)c1ccc(OC)cc1)[C@@H]32` the growth was -5.69% (active). With `CC(=O)Oc1ccccc1C(=O)[Se]C(=NC(C)C)NC(C)C` the growth was -45.6% (active). With `O=C(/C=C/c1ccco1)c1nc2ccccc2n1Cc1ccc(F)cc1` the growth was 32.3% (inactive). With `N#C[Se]CC(=O)Nc1cccc(C(F)(F)F)c1` the growth was -84.8% (active). With `COC(=O)C[C@](O)(CCCC(C)C)C(=O)O[C@H]1C(OC)=C[C@@]23CCCN2CCc2cc4c(cc2[C@@H]13)OCO4` the growth was -21.1% (active). With `COc1cc(OC)c(/C=C/C(=O)c2nc3ccccc3n2Cc2ccc(F)cc2)c(OC)c1` the growth was 78.9% (inactive). In the case of `CCOP(=O)(OCC)C(NC(C)=O)C(=O)SCCN` (stereo not given), the growth is reported as 102% (inactive). With `CC(=O)Oc1ccccc1C(=O)NC([Se])=NC1CCCCC1` the growth was 3.57% (active). In the case of `O=C(NCCCCC(c1ccc(F)cc1)c1ccc(F)cc1)Nc1ccc([N+](=O)[O-])c(C(F)(F)F)c1`, the growth is reported as 0.604% (active). In the case of `COc1cc2cc(C(=O)N3C[C@@H](CCl)c4c3cc(OC(=O)N3CCN(C(=O)CCC(=O)N5CCN(C)CC5)[C@@H]5CSSC[C@@H]53)c3ccccc43)[nH]c2c(OC)c1OC`, the growth is reported as -87.4% (active). In the case of `O=C(/C=C/c1ccccc1Cl)c1nc2ccccc2n1Cc1ccc(F)cc1`, the growth is reported as -83.1% (active). In the case of `CC(C)C[C@H](NC(=O)CNC(=O)C[C@H]1O[C@@H]2OC3(C)CC[C@H]4[C@H](C)CC[C@@H]([C@H]1C)[C@@]24OO3)B(O)O`, the growth is reported as 22.7% (inactive). `COCCOCCOCCOc1ccc(-n2cc(CCCN(CCNc3ccnc4cc(Cl)ccc34)C(=O)CCC(=O)O[C@@H]3O[C@@H]4OC5(C)CC[C@H]6[C@H](C)CC[C@@H]([C@H]3C)[C@@]46OO5)nn2)cc1` was tested, and the growth was 14.2% (inactive). With `O=C(NC([Se])=NC1CCCCC1)c1ccc2c(c1)OCO2` the growth was 47.3% (inactive). In the case of `CC1=C(CCC=NNC(N)=O)C2=C(C)C3(CC3)[C@@](C)(O)C(=O)C2=C1`, the growth is reported as -49.2% (active). For `CCOP(=O)(CC(F)(F)C(F)(F)F)OCC`, the growth was -33.2% (active). For `O=C(/C=C/c1cccc(Br)c1)c1nc2ccccc2n1Cc1ccc(Br)cc1`, the growth was -78% (active). For `CC[C@]12C=CCN3CC[C@@]4(c5ccc(OC)cc5N(C)[C@H]4[C@@](O)(C(=O)OC)[C@@H]1OC(=O)CCC[P+](c1ccc(F)cc1)(c1ccc(F)cc1)c1ccc(F)cc1)[C@@H]32`, the growth was 99.6% (inactive). In the case of `CC12OOC(C)(OO1)C2CCC(=O)NCCCNc1ccnc2cc(Cl)ccc12` (stereo not given), the growth is reported as -45.1% (active). For `O=C(/C=C/c1ccc(Br)cc1)c1nc2ccccc2n1Cc1ccc(Br)cc1`, the growth was -68.4% (active). `C=CCN=C([Se])NC(=O)c1ccc2c(c1)OCO2` was tested, and the growth was 97.1% (inactive). With `COC(=O)c1ccc(-n2cc(CCCN(CCNc3ccnc4cc(Cl)ccc34)C(=O)CCC(=O)O[C@@H]3O[C@@H]4OC5(C)CC[C@H]6[C@H](C)CC[C@@H]([C@H]3C)[C@@]46OO5)nn2)cc1` the growth was -4.92% (active). `CC(=C\C(=O)Oc1ccc2c3c1OC1C(O)CCC4(O)C(C2)N(CC2CCC2)CCC314)/C=C1\CCCc2ccccc21` (stereo not given) was tested, and the growth was 7.2% (active). For `CC[C@]12C=CCN3CC[C@@]4(c5ccc(OC)cc5N(C)[C@H]4[C@@](O)(C(=O)OC)[C@@H]1OC(=O)CCCC[P+](C1CCCCC1)(C1CCCCC1)C1CCCCC1)[C@@H]32`, the growth was 75.2% (inactive). In the case of `Cc1ccc2[nH]c(=S)n(-c3ccc(F)cc3)c(=O)c2c1`, the growth is reported as 98.9% (inactive). For `O=C([Se]C1C=CCCC1)c1ccc(C(=O)[Se]C2C=CCCC2)s1` (stereo not given), the growth was -25.1% (active).
